Test results from PubChem BioAssay (NCI).
The panel holds about 83,000 compounds, 20% with a hit somewhere; the sample as a whole holds those more often.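 Values shown are percent growth following 48 h exposure of cells in 96-well plates to a single concentration of compound; below 10 was considered active.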 Values without a mark were called inactive. Active and inactive are the calls of the source.

What was measured:
Assay in all cases: NCI-60 one-dose screen, 48 h (100 = growth as untreated, 0 = no growth, -100 = all killed)
Details in all cases: 10 µM unless noted
NCI-H23 lung = system: NCI-H23 lung
NCI-H226 lung = system: NCI-H226 lung
NCI-H460 lung = system: NCI-H460 lung
HOP-92 NSCLC = system: HOP-92 NSCLC
NCI-H522 lung = system: NCI-H522 lung
A549/ATCC NSCLC = system: A549/ATCC NSCLC
786-0 renal = system: 786-0 renal
COLO 205 colon = system: COLO 205 colon
DU-145 prostate = system: DU-145 prostate
K-562 leukemia = system: K-562 leukemia
MALME-3M melanoma = system: MALME-3M melanoma
MDA-MB-231 breast = system: MDA-MB-231 breast
RXF 393 renal = system: RXF 393 renal
SF-268 CNS = system: SF-268 CNS
SF-295 CNS = system: SF-295 CNS
SF-539 CNS = system: SF-539 CNS
UACC-257 melanoma = system: UACC-257 melanoma
M14 melanoma = system: M14 melanoma
HOP-62 NSCLC = system: HOP-62 NSCLC

| SMILES | growth (NCI-H23 lung) | growth (NCI-H226 lung) | growth (NCI-H460 lung) | growth (HOP-92 NSCLC) | growth (NCI-H522 lung) | growth (A549/ATCC NSCLC) | growth (786-0 renal) | growth (COLO 205 colon) | growth (DU-145 prostate) | growth (K-562 leukemia) | growth (MALME-3M melanoma) | growth (MDA-MB-231 breast) | growth (RXF 393 renal) | growth (SF-268 CNS) | growth (SF-295 CNS) | growth (SF-539 CNS) | growth (UACC-257 melanoma) | growth (M14 melanoma) | growth (HOP-62 NSCLC) |
| --- | --- | --- | --- | --- | --- | --- | --- | --- | --- | --- | --- | --- | --- | --- | --- | --- | --- | --- | --- |
| CC(C)c1cc(C(=O)O)c(O)c(C(C)C)c1.CC(C)c1cc(C(=O)O)c(O)c(C(C)C)c1.[Mn] | 110% | 103% | 102% | -39.3% (active) | 79.5% | 99.9% | 101% | 112% | 108% | 94.8% | 103% | 103% | 129% | 96.2% | 107% | 105% | 98.8% | 107% | – |
| Nc1nc(Br)nc2c1ncn2C1CC(O)C(CO)O1 (stereo unspecified) | 20.2% | 89.6% | 97.9% | 51.5% | 109% | 51.4% | 62.8% | 62.8% | 52.7% | 79% | 90.2% | 87.2% | – | 73.9% | 94.3% | 77.8% | 87.7% | -0.9% (active) | 47% |
| COc1ccc(C2(Cl)c3ccccc3N(c3ccccc3)c3ccccc32)cc1 | -14.8% (active) | -27.8% (active) | -55.2% (active) | -14.7% (active) | -3.22% (active) | 9.18% (active) | -48.8% (active) | -42.8% (active) | 16.8% | 8.99% (active) | -57% (active) | -23.8% (active) | -28.4% (active) | 15.4% | -36.6% (active) | -20.3% (active) | -41.5% (active) | – | 8.43% (active) |
| c1ccc2[nH]c(-c3cc(-c4ccc5c(c4)OCO5)n[nH]3)nc2c1 | 68.8% | 70.7% | 46.4% | 119% | 32.9% | 58.8% | 55.7% | 70.3% | 69.1% | 36.3% | 38.2% | 65% | 59.6% | 70.5% | – | 52.4% | 66.4% | 45.8% | 62.6% |
| Cc1nn2c(-c3nc4cc(Cl)c(Cl)cc4[nH]3)c(-c3ccc(F)cc3)nc2s1 | 55.8% | 4.31% (active) | -13.4% (active) | -7.53% (active) | 65.2% | 5.51% (active) | -79.5% (active) | 17.7% | 52.8% | 68% | – | -12.9% (active) | -5.06% (active) | 28% | – | 6.21% (active) | -21% (active) | 30.1% | -36.8% (active) |
| Clc1ccc(Cn2cc(-c3nc4ccc(Br)nc4n3Cc3ccc(Cl)cc3)c3cccnc32)cc1 | 65.9% | 77.7% | 97.4% | 65.4% | 70% | 95.9% | 90.5% | – | 105% | 78.9% | 92.4% | 53.1% | 83% | 89.2% | 83.9% | 86% | – | 89.8% | 82.7% |
| CCCCC[C@H]1C/C=C2/C(=O)C=C[C@@H]2C/C=C\CCCC(=O)O[C@@H](CCCCC)C/C=C2/C(=O)C=C[C@@H]2C/C=C\CCCC(=O)O1 | -72.7% (active) | -61.2% (active) | -54.7% (active) | -68.8% (active) | -81.7% (active) | -43.5% (active) | -86.8% (active) | -81.7% (active) | -93.1% (active) | -45.3% (active) | -78.4% (active) | -50.1% (active) | -92.4% (active) | -78.7% (active) | -45% (active) | -89.5% (active) | -61.7% (active) | -82.8% (active) | -74.4% (active) |
| CC(C)(C)n1cc(-c2ccnc(NCCCNS(=O)(=O)c3ccc(Cl)cc3)c2)c(-c2cccc(F)c2)n1 | 70.9% | 80.9% | 59.4% | 73.6% | 84.2% | 61.9% | 71.4% | 43.4% | 87% | 24.8% | 73.8% | 81.6% | 72% | 86.6% | 68.2% | 75% | 93.1% | 77.7% | 93% |
| Cn1nc(-c2ccccc2)c2c(-c3ccccc3)onc2c1=O | 48% | 62.1% | 28.3% | 43.9% | 10.6% | 35.4% | 49.7% | 15.2% | 34.6% | 13% | 62.9% | 52% | 23.8% | 47% | 27.3% | 2.75% (active) | 49.2% | 42.3% | 31% |
| CCCCC/C(=C\c1ccccc1)C1OC(C)C(C)O1 (stereo unspecified) | 90.2% | 83.4% | 107% | 95% | 68.5% | 68.5% | 91.2% | – | 103% | 91.3% | 104% | 99.7% | 102% | 95.3% | 104% | 99.7% | 70.1% | 87.8% | 93.5% |
